The target of assay [1] is T1, Serine/threonine-protein kinase D2 (Homo sapiens) (UniProt Q9BZL6).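 Further: mean value of PRKD2 inhibition, from the GSK PKIS screening panel.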
T1 sequence (whole entry): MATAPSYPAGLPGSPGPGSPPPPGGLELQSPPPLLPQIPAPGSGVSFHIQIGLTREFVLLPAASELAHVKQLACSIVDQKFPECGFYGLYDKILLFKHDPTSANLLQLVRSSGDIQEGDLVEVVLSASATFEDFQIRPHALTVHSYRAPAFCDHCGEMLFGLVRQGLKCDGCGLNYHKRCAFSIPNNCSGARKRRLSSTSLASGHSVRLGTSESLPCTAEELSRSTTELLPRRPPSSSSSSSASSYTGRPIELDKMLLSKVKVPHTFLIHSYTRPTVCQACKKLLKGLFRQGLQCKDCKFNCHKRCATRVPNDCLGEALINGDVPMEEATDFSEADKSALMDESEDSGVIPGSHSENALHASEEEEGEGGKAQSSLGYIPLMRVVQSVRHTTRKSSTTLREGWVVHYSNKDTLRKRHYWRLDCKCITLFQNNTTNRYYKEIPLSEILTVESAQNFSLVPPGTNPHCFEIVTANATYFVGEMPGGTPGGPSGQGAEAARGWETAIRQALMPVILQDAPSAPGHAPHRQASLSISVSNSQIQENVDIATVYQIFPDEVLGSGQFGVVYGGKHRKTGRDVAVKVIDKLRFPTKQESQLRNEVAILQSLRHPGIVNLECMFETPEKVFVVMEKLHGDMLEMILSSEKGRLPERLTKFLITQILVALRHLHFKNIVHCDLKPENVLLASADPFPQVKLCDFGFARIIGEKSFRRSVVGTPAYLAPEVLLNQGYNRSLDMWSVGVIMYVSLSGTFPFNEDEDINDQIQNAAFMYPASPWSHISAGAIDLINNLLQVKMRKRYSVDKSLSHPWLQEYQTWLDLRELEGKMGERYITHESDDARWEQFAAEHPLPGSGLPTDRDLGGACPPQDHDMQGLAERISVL
As to conditions: at 1 µM.

Assay [2] addresses T2, Serine/threonine-protein kinase D3 (Homo sapiens) (UniProt O94806).
T2 sequence (whole entry): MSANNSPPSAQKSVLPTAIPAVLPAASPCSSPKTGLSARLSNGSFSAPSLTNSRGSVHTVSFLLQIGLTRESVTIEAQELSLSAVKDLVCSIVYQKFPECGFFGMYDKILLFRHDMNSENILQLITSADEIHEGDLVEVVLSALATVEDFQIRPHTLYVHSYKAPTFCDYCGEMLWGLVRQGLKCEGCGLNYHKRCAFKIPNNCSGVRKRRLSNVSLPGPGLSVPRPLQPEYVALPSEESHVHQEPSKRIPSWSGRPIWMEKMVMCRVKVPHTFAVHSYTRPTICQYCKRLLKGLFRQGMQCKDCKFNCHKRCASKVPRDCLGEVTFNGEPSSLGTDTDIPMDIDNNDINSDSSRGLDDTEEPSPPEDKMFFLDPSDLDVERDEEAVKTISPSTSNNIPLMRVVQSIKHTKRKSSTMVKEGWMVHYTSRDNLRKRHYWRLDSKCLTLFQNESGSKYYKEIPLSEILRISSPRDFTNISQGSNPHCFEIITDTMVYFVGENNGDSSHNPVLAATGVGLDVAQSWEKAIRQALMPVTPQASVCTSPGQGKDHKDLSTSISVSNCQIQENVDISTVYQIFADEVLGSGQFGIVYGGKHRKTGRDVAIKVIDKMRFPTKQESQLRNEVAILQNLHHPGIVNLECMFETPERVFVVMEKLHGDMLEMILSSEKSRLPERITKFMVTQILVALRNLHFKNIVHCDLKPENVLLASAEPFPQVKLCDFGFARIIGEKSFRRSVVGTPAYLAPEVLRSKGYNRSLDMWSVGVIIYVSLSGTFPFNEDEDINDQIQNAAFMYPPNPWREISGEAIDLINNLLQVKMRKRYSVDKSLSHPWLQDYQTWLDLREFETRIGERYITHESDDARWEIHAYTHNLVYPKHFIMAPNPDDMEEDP
As to conditions: at 0.1 µM.

The target in assay [3] is T2, Serine/threonine-protein kinase D3 (Homo sapiens). As to conditions: at 1 µM.
For assay [4], the target named is T3, cGMP-dependent protein kinase 1 (Homo sapiens) (UniProt Q13976).
T3 sequence (whole entry): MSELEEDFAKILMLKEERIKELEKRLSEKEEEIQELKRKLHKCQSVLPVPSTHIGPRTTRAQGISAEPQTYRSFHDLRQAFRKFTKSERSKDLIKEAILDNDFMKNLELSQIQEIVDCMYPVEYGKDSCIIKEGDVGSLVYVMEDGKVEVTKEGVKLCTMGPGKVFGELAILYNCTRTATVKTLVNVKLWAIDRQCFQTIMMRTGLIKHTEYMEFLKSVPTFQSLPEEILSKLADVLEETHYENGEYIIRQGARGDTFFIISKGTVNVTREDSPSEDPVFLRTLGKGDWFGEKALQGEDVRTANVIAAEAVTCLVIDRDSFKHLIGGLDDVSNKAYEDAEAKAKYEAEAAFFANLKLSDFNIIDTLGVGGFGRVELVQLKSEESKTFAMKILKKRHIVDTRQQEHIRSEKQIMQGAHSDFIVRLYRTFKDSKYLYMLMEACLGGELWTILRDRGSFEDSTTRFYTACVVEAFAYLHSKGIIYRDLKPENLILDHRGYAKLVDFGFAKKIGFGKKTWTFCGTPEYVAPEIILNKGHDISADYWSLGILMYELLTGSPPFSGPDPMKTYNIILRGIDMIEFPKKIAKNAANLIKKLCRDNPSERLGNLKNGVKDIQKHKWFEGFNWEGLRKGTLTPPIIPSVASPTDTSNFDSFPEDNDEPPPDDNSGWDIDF
As to conditions: at 0.1 µM.

The target of assay [5] is T3, cGMP-dependent protein kinase 1 (Homo sapiens). As to conditions: at 1 µM.
Assay [6] has as its target T4, cGMP-dependent protein kinase 2 (Homo sapiens) (UniProt Q13237).
T4 sequence (whole entry): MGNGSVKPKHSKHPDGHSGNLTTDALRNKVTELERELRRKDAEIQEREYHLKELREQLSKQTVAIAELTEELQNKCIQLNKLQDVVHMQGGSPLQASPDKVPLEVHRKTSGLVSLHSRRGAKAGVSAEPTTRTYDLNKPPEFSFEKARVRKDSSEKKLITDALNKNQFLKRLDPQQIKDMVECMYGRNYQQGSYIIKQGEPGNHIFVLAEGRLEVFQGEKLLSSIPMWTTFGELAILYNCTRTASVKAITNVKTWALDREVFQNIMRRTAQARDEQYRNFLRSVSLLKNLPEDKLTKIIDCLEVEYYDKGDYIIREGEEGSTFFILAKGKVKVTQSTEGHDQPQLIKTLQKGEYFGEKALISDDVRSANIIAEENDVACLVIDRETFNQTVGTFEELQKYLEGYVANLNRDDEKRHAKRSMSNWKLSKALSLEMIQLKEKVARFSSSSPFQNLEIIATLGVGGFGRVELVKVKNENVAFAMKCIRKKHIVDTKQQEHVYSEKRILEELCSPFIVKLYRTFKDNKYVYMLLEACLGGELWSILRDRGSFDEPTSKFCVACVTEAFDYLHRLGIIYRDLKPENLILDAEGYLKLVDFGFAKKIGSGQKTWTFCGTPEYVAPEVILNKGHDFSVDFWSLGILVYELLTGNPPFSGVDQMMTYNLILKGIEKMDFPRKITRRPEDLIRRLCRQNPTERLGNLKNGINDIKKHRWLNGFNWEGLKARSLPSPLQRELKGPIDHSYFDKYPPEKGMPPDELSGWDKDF
As to conditions: at 0.1 µM.

The target of assay [7] is T4, cGMP-dependent protein kinase 2 (Homo sapiens). As to conditions: at 1 µM.
Assay [8] addresses T5, cAMP-dependent protein kinase catalytic subunit PRKX (Homo sapiens) (UniProt P51817).
T5 sequence (whole entry): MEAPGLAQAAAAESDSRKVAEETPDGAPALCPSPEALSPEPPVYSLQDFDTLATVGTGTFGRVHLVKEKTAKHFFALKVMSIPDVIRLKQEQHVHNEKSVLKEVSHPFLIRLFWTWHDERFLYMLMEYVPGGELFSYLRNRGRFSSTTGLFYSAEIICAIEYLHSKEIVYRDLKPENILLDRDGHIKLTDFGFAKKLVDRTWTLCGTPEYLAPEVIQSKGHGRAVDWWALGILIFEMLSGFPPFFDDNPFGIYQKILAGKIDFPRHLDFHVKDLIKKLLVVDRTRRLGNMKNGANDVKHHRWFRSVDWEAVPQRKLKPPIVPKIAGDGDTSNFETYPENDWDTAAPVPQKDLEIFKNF
As to conditions: at 0.1 µM.

The target in assay [9] is T5, cAMP-dependent protein kinase catalytic subunit PRKX (Homo sapiens). As to conditions: at 1 µM.
Assay [10] deals with Rho-associated protein kinase 1 (Homo sapiens) (UniProt Q13464). As to conditions: at 0.1 µM.
For assay [11] the target is unchanged. As to conditions: at 1 µM.
In assay [12] the target is Rho-associated protein kinase 2 (Homo sapiens) (UniProt O75116). As to conditions: at 0.1 µM.
Chain of Rho-associated protein kinase 2 (Homo sapiens) (O75116 whole entry, looked up): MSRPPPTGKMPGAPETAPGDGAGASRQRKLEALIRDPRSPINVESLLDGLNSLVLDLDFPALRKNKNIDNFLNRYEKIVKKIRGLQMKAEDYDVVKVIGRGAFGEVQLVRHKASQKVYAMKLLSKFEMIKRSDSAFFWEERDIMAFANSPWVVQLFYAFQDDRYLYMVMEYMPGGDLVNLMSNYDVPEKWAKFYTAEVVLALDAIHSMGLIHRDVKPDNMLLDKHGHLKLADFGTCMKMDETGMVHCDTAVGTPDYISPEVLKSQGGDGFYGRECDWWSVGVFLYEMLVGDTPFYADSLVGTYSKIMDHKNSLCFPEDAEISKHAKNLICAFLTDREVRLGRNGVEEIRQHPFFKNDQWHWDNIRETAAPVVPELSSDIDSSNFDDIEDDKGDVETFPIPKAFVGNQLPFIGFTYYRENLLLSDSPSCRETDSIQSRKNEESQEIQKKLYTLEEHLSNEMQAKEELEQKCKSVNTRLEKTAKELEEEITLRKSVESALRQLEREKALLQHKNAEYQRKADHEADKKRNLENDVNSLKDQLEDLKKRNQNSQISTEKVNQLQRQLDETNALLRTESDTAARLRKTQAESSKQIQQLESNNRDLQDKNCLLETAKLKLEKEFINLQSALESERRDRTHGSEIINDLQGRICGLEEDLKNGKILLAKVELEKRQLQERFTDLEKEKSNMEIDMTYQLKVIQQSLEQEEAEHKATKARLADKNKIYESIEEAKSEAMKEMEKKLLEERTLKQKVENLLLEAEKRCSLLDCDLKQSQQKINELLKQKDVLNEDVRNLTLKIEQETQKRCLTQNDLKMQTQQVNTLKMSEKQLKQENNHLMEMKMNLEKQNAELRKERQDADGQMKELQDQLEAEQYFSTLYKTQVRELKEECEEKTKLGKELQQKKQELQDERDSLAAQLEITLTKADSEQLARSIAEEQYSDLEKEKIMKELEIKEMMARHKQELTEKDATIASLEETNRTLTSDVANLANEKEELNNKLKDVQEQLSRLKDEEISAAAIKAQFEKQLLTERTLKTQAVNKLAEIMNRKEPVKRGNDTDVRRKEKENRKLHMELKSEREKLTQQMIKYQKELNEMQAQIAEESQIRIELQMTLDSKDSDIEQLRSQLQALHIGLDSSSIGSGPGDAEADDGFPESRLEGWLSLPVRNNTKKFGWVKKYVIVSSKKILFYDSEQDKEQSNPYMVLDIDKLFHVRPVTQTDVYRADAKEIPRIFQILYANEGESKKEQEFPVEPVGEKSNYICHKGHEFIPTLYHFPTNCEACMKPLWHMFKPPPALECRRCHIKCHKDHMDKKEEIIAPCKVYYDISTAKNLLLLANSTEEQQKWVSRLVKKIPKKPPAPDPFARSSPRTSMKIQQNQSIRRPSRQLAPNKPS
Assay [13] has the same target. As to conditions: at 1 µM.
The target in assay [14] is Ribosomal protein S6 kinase alpha-1 (Homo sapiens) (UniProt Q15418). As to conditions: at 0.1 µM.
Chain of Ribosomal protein S6 kinase alpha-1 (Homo sapiens) (Q15418 whole entry): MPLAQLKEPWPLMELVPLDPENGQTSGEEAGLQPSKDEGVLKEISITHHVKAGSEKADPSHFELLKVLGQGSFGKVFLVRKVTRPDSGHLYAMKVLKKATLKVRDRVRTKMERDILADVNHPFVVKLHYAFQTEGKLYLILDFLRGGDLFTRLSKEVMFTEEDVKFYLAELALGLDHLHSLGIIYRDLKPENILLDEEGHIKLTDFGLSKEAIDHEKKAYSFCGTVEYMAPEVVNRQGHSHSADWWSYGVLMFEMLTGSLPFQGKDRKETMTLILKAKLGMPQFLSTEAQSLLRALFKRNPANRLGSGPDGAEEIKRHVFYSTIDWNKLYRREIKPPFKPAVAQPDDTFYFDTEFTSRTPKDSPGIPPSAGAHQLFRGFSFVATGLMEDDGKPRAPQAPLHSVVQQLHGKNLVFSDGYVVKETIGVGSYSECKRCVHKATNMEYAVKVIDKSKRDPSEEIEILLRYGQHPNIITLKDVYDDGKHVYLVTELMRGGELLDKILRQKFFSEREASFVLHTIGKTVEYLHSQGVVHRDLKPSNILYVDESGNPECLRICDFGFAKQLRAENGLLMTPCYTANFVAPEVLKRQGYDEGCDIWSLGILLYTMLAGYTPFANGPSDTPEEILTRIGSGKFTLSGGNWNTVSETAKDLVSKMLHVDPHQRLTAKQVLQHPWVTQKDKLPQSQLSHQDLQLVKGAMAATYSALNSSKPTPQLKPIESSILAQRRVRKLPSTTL
Assay [15] has the same target. As to conditions: at 1 µM.
Assay [16] deals with Ribosomal protein S6 kinase alpha-3 (Homo sapiens) (UniProt P51812). As to conditions: at 0.1 µM.
Chain of Ribosomal protein S6 kinase alpha-3 (Homo sapiens) (P51812 whole entry): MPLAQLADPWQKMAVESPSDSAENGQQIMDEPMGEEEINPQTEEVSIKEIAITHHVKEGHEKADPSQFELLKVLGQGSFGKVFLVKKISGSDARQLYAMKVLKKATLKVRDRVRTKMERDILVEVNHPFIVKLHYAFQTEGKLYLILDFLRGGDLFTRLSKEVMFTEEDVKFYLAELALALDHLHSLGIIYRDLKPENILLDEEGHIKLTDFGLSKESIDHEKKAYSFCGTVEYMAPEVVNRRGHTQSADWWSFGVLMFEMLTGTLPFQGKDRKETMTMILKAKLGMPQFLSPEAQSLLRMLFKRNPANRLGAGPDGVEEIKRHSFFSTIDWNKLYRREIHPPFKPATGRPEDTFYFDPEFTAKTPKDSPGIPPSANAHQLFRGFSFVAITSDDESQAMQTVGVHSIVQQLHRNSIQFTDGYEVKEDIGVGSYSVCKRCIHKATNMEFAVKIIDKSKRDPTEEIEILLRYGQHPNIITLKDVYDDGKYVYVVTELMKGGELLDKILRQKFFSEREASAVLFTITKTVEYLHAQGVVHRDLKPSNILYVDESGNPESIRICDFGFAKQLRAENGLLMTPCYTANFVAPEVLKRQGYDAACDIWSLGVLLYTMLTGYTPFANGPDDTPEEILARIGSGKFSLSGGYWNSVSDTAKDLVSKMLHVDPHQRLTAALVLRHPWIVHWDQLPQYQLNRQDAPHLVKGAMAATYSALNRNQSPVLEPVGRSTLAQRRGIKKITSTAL
Assay [17] shares this target. As to conditions: at 1 µM.
Assay [18] has as its target Ribosomal protein S6 kinase alpha-2 (Homo sapiens) (UniProt Q15349). As to conditions: at 0.1 µM.
For assay [19] the target is unchanged. As to conditions: at 1 µM.
For assay [20], the target named is Ribosomal protein S6 kinase alpha-6 (Homo sapiens) (UniProt Q9UK32). As to conditions: at 0.1 µM.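 Further: reported value is the mean inhibition of RSK4, from the GSK PKIS kinase inhibitor screen.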
Chain of Ribosomal protein S6 kinase alpha-6 (Homo sapiens) (Q9UK32 whole entry): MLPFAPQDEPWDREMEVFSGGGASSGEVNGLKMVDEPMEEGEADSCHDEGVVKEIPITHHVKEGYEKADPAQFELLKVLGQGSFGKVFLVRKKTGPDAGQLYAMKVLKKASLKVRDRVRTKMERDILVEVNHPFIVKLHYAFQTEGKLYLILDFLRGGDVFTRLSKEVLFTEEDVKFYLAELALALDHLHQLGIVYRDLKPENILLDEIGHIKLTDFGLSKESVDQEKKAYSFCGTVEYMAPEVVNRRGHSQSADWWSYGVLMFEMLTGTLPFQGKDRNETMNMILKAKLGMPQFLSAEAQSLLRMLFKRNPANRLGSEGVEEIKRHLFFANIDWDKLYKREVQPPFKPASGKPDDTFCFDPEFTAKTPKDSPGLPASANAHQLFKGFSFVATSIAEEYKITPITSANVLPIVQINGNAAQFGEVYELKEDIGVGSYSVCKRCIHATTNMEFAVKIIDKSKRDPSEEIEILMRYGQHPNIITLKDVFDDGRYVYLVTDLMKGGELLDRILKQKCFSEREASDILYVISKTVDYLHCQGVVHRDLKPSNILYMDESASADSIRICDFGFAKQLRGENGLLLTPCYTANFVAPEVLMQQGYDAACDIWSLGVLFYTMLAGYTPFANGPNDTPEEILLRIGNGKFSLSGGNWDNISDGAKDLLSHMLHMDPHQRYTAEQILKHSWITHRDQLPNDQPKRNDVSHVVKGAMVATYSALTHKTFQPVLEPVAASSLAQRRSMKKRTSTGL

Where “and” joins values, the source holds several entries; their conditions need not be identical. Equal entries are not always repeated.

A word on the inhibition: it is the relative decrease from the control value, in per cent.

Chain of Ribosomal protein S6 kinase alpha-2 (Homo sapiens) (Q15349 whole entry): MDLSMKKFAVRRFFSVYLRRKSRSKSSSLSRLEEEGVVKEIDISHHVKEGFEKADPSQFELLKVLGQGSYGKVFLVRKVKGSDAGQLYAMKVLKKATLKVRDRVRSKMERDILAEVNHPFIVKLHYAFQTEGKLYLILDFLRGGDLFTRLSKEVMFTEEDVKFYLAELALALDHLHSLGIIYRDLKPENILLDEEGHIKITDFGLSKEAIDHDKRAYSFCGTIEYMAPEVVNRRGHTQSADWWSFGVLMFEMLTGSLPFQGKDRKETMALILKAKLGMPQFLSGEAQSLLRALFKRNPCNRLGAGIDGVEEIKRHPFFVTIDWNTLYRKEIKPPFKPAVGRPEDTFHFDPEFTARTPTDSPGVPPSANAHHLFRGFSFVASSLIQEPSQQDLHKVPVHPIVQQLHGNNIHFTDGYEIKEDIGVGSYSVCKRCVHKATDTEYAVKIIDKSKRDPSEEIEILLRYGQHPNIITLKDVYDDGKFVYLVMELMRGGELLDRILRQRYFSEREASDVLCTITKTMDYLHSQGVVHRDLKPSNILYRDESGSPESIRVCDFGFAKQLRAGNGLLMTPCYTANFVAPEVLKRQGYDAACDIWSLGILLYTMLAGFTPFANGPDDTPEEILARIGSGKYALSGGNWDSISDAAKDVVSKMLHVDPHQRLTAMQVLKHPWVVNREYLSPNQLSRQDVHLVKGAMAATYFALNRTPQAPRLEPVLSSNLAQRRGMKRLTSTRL

Take `Cn1c(-c2nonc2N)nc2cnccc21`: the inhibition was 10.4% in assay [1]; 2.73% in assay [2]; 8.54% in assay [3]; 3.02% in assay [4]; 15% in [5]; 6.01% in [6]. The inhibition in assay [7] stood at 38.7%; in assay [8], 2.45%; in assay [9], 6.56%; in assay [10] it was 10.8%; in [11], 52.4%; in assay [12], 20%. For the same molecule, the inhibition stood at 67.5% in assay [13]; 9.65% in assay [14]; 44.8% in assay [15]; 3.58% in [16]; 23% in [17]; 8.32% in [18]. Besides, the inhibition in assay [19] worked out at 41.4%; in assay [20], 2.49%.

Consider `CN(C)CCNC(=O)Nc1ccc(N(C)c2ccnc(Nc3ccc(CS(C)(=O)=O)cc3)n2)cc1`, for which the inhibition amounted to 6.51% in [1]; 4.97% in assay [2]; 5.75% in assay [3]; 3.82% in assay [4]; 4.38% in assay [5]; 1.71% in assay [6]. Besides, the inhibition in [7] was determined as 3.5%; in assay [8], 0.73%; in [9], 0.09%; in assay [10], 3.43%; in assay [11], 19.8%; in [12], 5.05%. Moreover, the inhibition in assay [13] came to 24%; in assay [14] it was 2.03%; in assay [15], 2.41%; in assay [16] it was 0.87%; in assay [17] it was 2.03%; in assay [18] it was 2.14%. Further, the inhibition in assay [19] worked out at 4.06%; in assay [20], 1.56%.

As for `Nc1nccc(-c2c(-c3ccc(F)cc3)ncn2C2CCNCC2)n1`, the inhibition in assay [1] was 29.1% and 38.3%; in assay [2], -2.12% and 2.32%; in [3] it was 17.6% and 25.6%; in [4] it was -1.2% and -1.11%; in assay [5], -1.21% and 1.73%; in [6] it was -2.2% and 1.13%. In addition, the inhibition in assay [7] is 3.3% and 1.57%; in assay [8], -1.45% and 1.45%; in assay [9] it was -1.91% and 2.45%; in assay [10], -0.99% and 1.19%; in assay [11], 0.03% and 1.75%; in assay [12], -3.31% and 1.51%. In addition, the inhibition in [13] is -3.28% and 1.52%; in assay [14], -1.25% and 0.52%; in assay [15], 1.83% and 2.8%; in assay [16], -1.12% and 0.34%; in [17] it was 0.29% and 1.05%; in [18], -1.68% and 0.37%. In addition, the inhibition in [19] is 0.91% and 1.92%; in assay [20], -2.38% and 0.34%.

Source of the values: ChEMBL document CHEMBL1961873, “Compounds: GSK PKIS; Assays: Nanosyn kinase panel” (2012).
